Source: PubChem BioAssay (NCI)
This is part of a sample that, as a whole, favours compounds with a hit. Of some 79,000 tested, about 15% had one in any assay. A number with no mark means an inactive call. Activity calls are given as the source filed them. Rule as the data show it: active = growth inhibition above about 70%; inactive = the rest. Where a SMILES comes first, the peptide text is derived from it.

Experiments:
[1] = NCI Yeast Anticancer Drug Screen. Data for the rad50 strain (AID 155);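 also: 0% = growth of vehicle-only cultures of the same strain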; details: S. cerevisiae rad50 strain growth inhibition; at 50.0 µM; active compounds read high
Procedure, shortened: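 A DNA repair-deficient yeast mutant serves as the test organism; compound-induced growth inhibition is calculated against vehicle-treated cells.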

[2] = NCI Yeast Anticancer Drug Screen. Data for the mec2-1 strain (AID 157); details: S. cerevisiae mec2-1 strain, at 50.0 µM, active compounds read high
Procedure, shortened: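 Cells of the genetically defined mec2-1 yeast strain are incubated with test compound. Inhibition of growth is calculated against vehicle-treated controls.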

[3] = NCI Yeast Anticancer Drug Screen. Data for the sgs1 mgt1 strain (AID 161);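 also: 0% = growth of cultures given vehicle only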; details: S. cerevisiae sgs1 mgt1 strain, at 50.0 µM, active compounds read high
Procedure, shortened: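 Mutant yeast exposed to compound; growth scored against vehicle-only wells.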

[4] = NCI Yeast Anticancer Drug Screen. Data for the cln2 rad14 strain (AID 165);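 also: 0% = growth equal to vehicle treated cultures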; details: S. cerevisiae cln2 rad14 strain, at 50.0 µM, active compounds read high
Procedure, shortened: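 The screen exposed genetically defined yeast (cln2 rad14) to test compounds and scored growth inhibition relative to vehicle-treated controls.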

[5] = NCI Yeast Anticancer Drug Screen. Data for the bub3 strain (AID 167); details: S. cerevisiae bub3 mutant strain, at 50.0 µM, active compounds read high
Procedure, shortened: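 Inhibition values come from growth of compound-treated mutant yeast normalised to vehicle-treated controls.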

[6] = NCI Yeast Anticancer Drug Screen. Data for the mlh1 rad18 strain (AID 175); details: S. cerevisiae mlh1 rad18 strain growth inhibition; at 50.0 µM; active compounds read high
Procedure, shortened: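 Compound-treated yeast growth, normalised to vehicle controls. Strain bears defined DNA repair mutations.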

| Compound | growth inhibition [1] | growth inhibition [2] | growth inhibition [3] | growth inhibition [4] | growth inhibition [5] | growth inhibition [6] |
| --- | --- | --- | --- | --- | --- | --- |
| CC(=O)n1[nH]c(=O)n(-c2ccccc2)c1=O | -23% | -20.1% | -17.9% | 10.1% | -26.1% | -24.5% |
| C[C@@H]1CC[C@@H](C)[C@](C)(CCc2ccoc2)C/C=C\C=C/1C(=O)O | 85.2% (active) | 85.8% (active) | 73.8% (active) | 84.7% (active) | 68.8% | 78.2% (active) |
| CSc1cc2c(cc1NC(C)=O)Cc1ccccc1-2 | 13.4% | -3.75% | 0.6% | 10.5% | 9.15% | -13.4% |
| O/N=C1/C2C=CC(C2)C1Cl (stereo not drawn) | 1.35% | -5.75% | 11.7% | 13.7% | -10.1% | -16.9% |
| CCN(CC)c1cc(-c2ccccc2)oc(=O)c1Cl | 25.8% | -10.3% | 13.6% | 9.4% | 16.5% | 20.6% |
| Nc1ccnc(Cl)n1 | -2.45% | -6.05% | -13.2% | 0.4% | 0.4% | -0.95% |
| OCC1COc2cc(Cl)c(Cl)cc2O1 (stereo not drawn) | 47.8% | 9.65% | 33.3% | 15% | 36.9% | 50.2% |
| CC(=O)Nc1ccc(OC(=O)Nc2ccc(C)c(NC(=O)Oc3ccc(NC(C)=O)cc3)c2)cc1 | 6.35% | -6.95% | 6.15% | 24.5% | 17.2% | 7.25% |
| O=C1c2ccccc2-c2ccc(I)cc21 | 5.15% | -1.7% | 2.25% | -17.6% | 8.45% | 26.2% |
| NC(=O)C1CCc2ccccc2C1 (stereo not drawn) | 0.7% | -15.1% | 2.6% | 3% | -5.15% | -9.45% |
| CCC(=O)Oc1cccc2ccccc12 | -14.4% | -26.9% | -14.8% | -14.3% | -24.9% | -8.05% |
| CC1(C)CC(=O)C(C=O)C(=O)C1 | -6.85% | -13.7% | -38.3% | -2.3% | 3% | -22.9% |
| CCOC(O)C(F)(F)C(F)(F)C(F)(F)F (stereo not drawn) | 9.05% | -32.2% | 3.5% | 20.9% | -7.95% | 20.1% |
| O=C(O)CSCCOCCSCC(=O)O | -15.9% | -54% | -17.1% | 12.1% | -16.3% | -15.6% |
| NC(Cc1cccs1)C(=O)O (stereo not drawn) | -31.9% | -21.9% | -27.6% | -43% | -2.5% | -37.1% |
| CC(C)c1ccc(OC(=O)Nc2c(Cl)cccc2Cl)cc1 | -18.4% | -27.6% | 5.95% | 5.6% | 7.2% | -3.65% |
| O=C(COc1cccc(Cl)c1)Nc1ccc(C(=O)CCl)cc1 | 23.9% | 49.5% | 35.9% | 11.8% | 47% | 44.5% |
| NC(=O)c1ccc(Cl)cc1 | 33% | 14.2% | 15.5% | 14.4% | -0.6% | 2% |
| CC(=O)OC1CCC2(C)C(=CCC3C4CCC(=O)NC4(C)CCC32)C1 (stereo not drawn) | 43% | -1.8% | 52.7% | -4.95% | 8.4% | 28.9% |

| Compound | growth inhibition [1] | growth inhibition [2] | growth inhibition [3] | growth inhibition [4] | growth inhibition [5] | growth inhibition [6] |
| --- | --- | --- | --- | --- | --- | --- |
| CNC(=S)Nc1ccccc1 | -21.3% | -33.8% | 3.55% | -8.15% | -5.35% | 18.8% |
| O=CNC(Cc1ccccc1)c1ccc(OCc2ccccc2)cc1 (stereo not drawn) | 0.75% | 5% | 1.55% | 31.1% | 31.6% | 16.9% |
| CCCc1c(OC(=O)c2ccc([N+](=O)[O-])cc2)cccc1OC(=O)c1ccc([N+](=O)[O-])cc1 | 20.1% | 1.1% | 12.8% | 18.1% | -3.95% | 7.55% |
| CC1(C)C(=O)OC(n2ccc(=O)[nH]c2=O)C1=O (stereo not drawn) | 7.15% | -11.2% | -7.75% | -43.9% | -10.8% | 12.7% |
| CCOC(=O)CCCN(c1sc(C)c(-c2ccccc2)c1C(=O)OCC)S(=O)(=O)c1ccc(C)cc1 | -16.6% | -3.25% | -14.6% | -29.3% | -3.75% | 4.5% |
| CC(=O)NC(Cc1cc(I)c(OC(C)=O)c(I)c1)C(C)=O (stereo not drawn) | 5.45% | 7.1% | 0.7% | 14.6% | 4% | -18.4% |
| CCOC(=O)N1CC(C)N(C(=O)OCC)CC1C (stereo not drawn) | -3.9% | -7.1% | 6.7% | -15.8% | 33.8% | 8.5% |
| O=C=Nc1ccccc1[N+](=O)[O-] | -4.25% | -28% | -15.8% | -65.5% | -0.55% | -9.2% |
| CC1NC(=O)C2CCCN2C(=O)C2CCCN2C(=O)C(C(C)C)NC(=O)C(Cc2ccccc2)NC(=O)C(Cc2ccccc2)NC(=O)C2CCCN2C(=O)C2CCCN2C(=O)C(Cc2ccccc2)NC(=O)C(Cc2ccccc2)NC1=O (stereo not drawn) (cyclo(AFFPPFFVPP); configuration not given here) | 6.65% | -8.5% | -2.35% | 2.8% | 1.25% | 16.6% |
| Cc1nsc2[nH]c(=O)n(Nc3ccc(O)cc3)c(=O)c12 | -13.6% | 1.1% | -18.7% | 8.75% | 5% | -4.9% |
| O=C(CCl)OCc1ccc(Cl)cc1 | 4.5% | 2.55% | -3.75% | -27.8% | 1.25% | -9.45% |
| NS(=O)(=O)c1ccc2cc(S(N)(=O)=O)ccc2c1 | 19.1% | 13.5% | 22.4% | 15.5% | 23.1% | 25.8% |
| CCCCCCCCN(CCCCCCCC)CC(O)c1ccc2c(c1)Sc1ccccc1O2 (stereo not drawn) | 96.7% (active) | 98.2% (active) | 97.5% (active) | 97.1% (active) | 97.1% (active) | 98% (active) |
| COc1ccc(C2OC(C)C(C)O2)cc1 (stereo not drawn) | -9.3% | 10.4% | -1.5% | -42.6% | -8.35% | -8% |
| COc1ccc(C23CCC(=O)N2CCS3)cc1 (stereo not drawn) | -1.25% | -20.3% | -10.7% | 8.15% | 30% | 2.8% |
| COc1ccc(OC)c(NC(=O)c2ccccc2Cl)c1 | -4.85% | -1.95% | 16.7% | -13% | 48.2% | -16.8% |
| NCC(O)COCc1ccccc1 (stereo not drawn) | -16.1% | -24.4% | -1.65% | -28.1% | -1.6% | -0.35% |
| CC(C)OP(=O)(OC(C)C)C([CH2][Sn]([CH3])([CH3])[Cl])P(=O)(OC(C)C)OC(C)C | 5.75% | -0.8% | 0.45% | 0.25% | -2.1% | -1.45% |
| CCCCCCC(=O)/C=C/c1cccc(OCc2cccc(Cl)c2)c1 | 24.4% | 16.8% | 19.1% | 16.8% | 1.55% | 4.65% |
